Test results taken from PubChem BioAssay AID540362 (National Center for Advancing Translational Sciences (NCATS), 2011).
Results filed as inconclusive are left out. Activity calls are given as the source filed them. Calls follow the shape of the dose curve; as a rule, active = well fitted cell-killing curve with a large enough effect; inconclusive = small, poorly fitted or top-dose-only effect; inactive = flat fitted curve, though single readings scatter.

Test: PC3M Cytotoxicity Assay for Compounds that Inhibit the Perinuclear Compartment
Conditions: PC3M-GFP viability, ATPLite luminescence, 24 h
Source text: The perinucleolar compartment (PNC) is a non-membrane-bound nuclear subdomain that is associated with but structurally distinct from the nucleolus. The PNC is a heritable trait, in which the number of PNCs per cell in daughter cells often mimics that of their mother cells. The PNC is heterogeneous in shape, is stable through interphase, disassembles during mitosis, and reassembles in early G1. The PNC is concentrated with newly synthesized RNA polymerase III (pol III) RNAs (MRP RNA, RNAse P H1 RNA, hY RNAs[hY1, 2, 5], Alu RNA, and SRP [7SL] RNA) and RNA binding proteins (nucleolin, PTB, CUG-BP, KSRP, Raver1, Raver2, and Rod). […] Extensive in vitro studies have shown that the PNC is unique to tumor cells and preferentially forms in tumor cells derived from solid tissues. Examination of cancer cell lines from various origins and malignant capacities has shown that PNC prevalence correlates with the malignancy of tumors and has the potential to be developed as a pan-cancer prognostic marker. […] Although the PNC is associated with a DNA locus and a handful of components have been identified, much remains to be investigated regarding the structure and function of the PNC and its mechanistic link to cancer. We have previously shown that PNC prevalence reduction is a valid strategy to identify compounds that can be used to study the structure and function of the PNC. It is necessary, however, to create a screening platform that is able to test a large number of compounds in an automated fashion. Here we report the development and robustness of an automated whole-cell phenotypic image-based screening assay that is capable of identifying such compounds. We conducted a followup assay to measure the effect of the lead candidates on cell health by measuring ATP levels (ATPLite). The highly metastatic PC3M-GFP reporter cell line was used in this study. NIH Chemical Genomics Center [NCGC] NIH Molecular Libraries Probe Centers Network [MLPCN] MLPCN Grant: MH082371-01A2 Assay Submitter (PI): Sui Huang, Northwestern University, Feinberg School of Medicine, Cell and Molecular Biology, Chicago, Illinois.
1. Cells at a density of 75-90% confluency in T175 flasks were harvested using 7 ml TrypLE Express cell dissociation reagent. After dissociation (5 minutes room temperature incubation) 10 ml of complete media was added to the TrypLE/cell suspension. The liquid was transferred to a 50 ml Conical tube and cells were pelleted at 1000 RPM for 5 min. Supernatant was removed and cells were resuspended to a final density of 150-200 cells/ul in complete media. 2. Cells were plated in 5 ul volume (2000 cells/well) into 1536 well White solid bottom plates and allowed to recover and adhere at 37 C in a humidified 5% CO2 incubator for 4 hours. 3. After 4 hour incubation, compound libraries (23 nl of […] in columns 5-48) were transferred to the plates in duplicate using a 1536 well pintool. Camptothecin positive control (59 uM final) was added to column 2 and 1:3 dilutions of camptothecin was added to column 3. DMSO negative controls were present in columns 1 and 4. 4. After a 24 hour incubation in the 37 C incubator, all wells were treated with 3 ul of ATPLite reagent using a multidrop combi dispenser (ThermoFisher). Bubbles that formed during dispensing were removed by spinning the plates for 1 minutre at 1500 RPM on a table top centrifuge. 5. Luminescencent signal was detected on a Viewlux CCD based imager (PerkinElmer) with a clear filter and a 30 second integration time. The PC3M cell line stably expressing the PTB-GFP was provided by Sui Huang of Northwestern University. The media and cell culture reagents were purchased from Invitrogen (Carlsbad, CA), ATPLite came from PerkinElmer.
With `N=c1c2c(-c3ccccc3)c(-c3ccccc3)n(Cc3ccco3)c2ncn1CCCn1ccnc1` the Potency was 25 µM (active).
For `N=c1c2c(-c3ccccc3)c(-c3ccccc3)n(Cc3ccco3)c2ncn1CCO`, the Potency was 19.9 µM (active).
With `N=c1c2c(-c3ccccc3)c(-c3ccccc3)n(Cc3ccco3)c2ncn1Cc1ccccc1` the Potency was 19.9 µM (active).
In the case of `CC(C)Cn1cnc2c(c(-c3ccccc3)c(-c3ccccc3)n2Cc2ccco2)c1=N`, the Potency is reported as 19.9 µM (active).
In the case of `N=c1c2c(-c3ccccc3)c(-c3ccccc3)n(Cc3ccco3)c2ncn1Cc1ccco1`, the Potency is reported as 19.9 µM (active).
With `N=c1c2c(-c3ccccc3)c(-c3ccccc3)n(Cc3ccccc3)c2ncn1CCCn1ccnc1` the Potency was 19.9 µM (active).
